Experimental data from PubChem BioAssay (NCI).
About 79,000 compounds went through this panel and 15% of them were active in at least one assay; those are over-represented in the sample as a whole. Values without a mark were called inactive. Active and inactive are the calls of the source. No stated cut-off is given here; in the data, active means growth inhibition above about 70%; inactive means the rest.

Experiment: NCI Yeast Anticancer Drug Screen. Data for the rad50 strain (AID 155);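 further: 0% = growth of vehicle-only cultures of the same strain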
Conditions: S. cerevisiae rad50 strain growth inhibition, active compounds read high
Protocol: Growth inhibition of yeast strains with defined genetic alterations is measured as a screen for potential anti-cancer activity. Selected strains with alterations in DNA damage repair or cell cycle control were exposed to compounds and growth inhibition was measured relative to vehicle treated controls. The strain used in this assay is rad50

[1] = at 5.0 µM (retest, dose inferred, filed as 0.5)
[2] = at 50.0 µM (retest, dose inferred, filed as 5.0)

Q: What does the source list for `COC(=O)c1nc(Cl)nc(Cl)c1N`?
A: growth inhibition [1]: 8%; growth inhibition [2]: 95% (active); growth inhibition (at 50.0 µM): 96.7% (active)

Q: What does the source list for `NCC(CS)C(=O)NC(CS)C(=O)NC(CS)C(=O)NCCNc1ccc(NCCNC(=O)C(CS)NC(=O)C(CS)NC(=O)C(CN)CS)c2c1C(=O)c1c(O)ccc(O)c1C2=O` (configuration not stated)?
A: growth inhibition [1]: 80% (active); growth inhibition [2]: 78% (active); growth inhibition (at 50.0 µM): 61.1%

Q: With `Cc1ccc(S(=O)(=O)N/N=C/Cc2ccccc2)cc1` as the molecule, how does the growth inhibition [1] read?
A: Its growth inhibition is 2%.

Q: What about the growth inhibition [2] of the same molecule?
A: The growth inhibition was 96% (active).

Q: What about the growth inhibition (at 50.0 µM) of the same molecule?
A: The growth inhibition was 87.5% (active).

Q: With `O=C(NCCCCCCNC(=O)n1cc(F)c(=O)[nH]c1=O)NC1C(O)OC(CO)C(O)C1O` (configuration not stated) as the molecule, how does the growth inhibition [1] read?
A: The growth inhibition was 63%.

Q: What about the growth inhibition [2] of the same molecule?
A: The growth inhibition was 89% (active).

Q: What about the growth inhibition (at 50.0 µM) of the same molecule?
A: Its growth inhibition is 93.9% (active).

Q: What does the source list for `Cc1ccc(S(=O)(=O)NNc2nc(N(C)C)nc(N(C)C)n2)cc1`?
A: growth inhibition [1]: 1%; growth inhibition [2]: 7%; growth inhibition (at 50.0 µM): 9.15%

Q: Which growth inhibition [1] does the source give for `CSc1nc(=Nc2ccccc2)sn1-c1ccccc1` here?
A: Its growth inhibition is 10%.

Q: What about the growth inhibition [2] of the same molecule?
A: The growth inhibition was 98% (active).

Q: And the growth inhibition (at 50.0 µM)?
A: Its growth inhibition is 98.8% (active).

Q: For `Cn1cnc([N+](=O)[O-])c1Sc1ccc(Cl)cc1`, which growth inhibition [1] is on record?
A: The growth inhibition was 16%.

Q: And the growth inhibition [2]?
A: Its growth inhibition is 93% (active).

Q: And the growth inhibition (at 50.0 µM)?
A: The growth inhibition was 93.8% (active).

Q: Which growth inhibition [1] does the source give for `Cc1cc(Cc2cccc(Cl)c2)ccc1O` here?
A: Its growth inhibition is -8%.

Q: And the growth inhibition [2]?
A: Its growth inhibition is 99% (active).

Q: And the growth inhibition (at 50.0 µM)?
A: Its growth inhibition is 99.5% (active).

Q: What does the source list for `CC(C)(N)COB(c1ccccc1)c1ccccc1`?
A: growth inhibition [1]: 10%; growth inhibition [2]: 99% (active); growth inhibition (at 50.0 µM): 99.7% (active)

Q: Which results are given for `COC(=O)c1ccc(CCc2cc(O)ccc2O)cc1`?
A: growth inhibition [1]: 58%; growth inhibition [2]: 99% (active); growth inhibition (at 50.0 µM): 98.8% (active)

Q: Which results are given for `O=c1c2ccccc2sc2c(CO)ccc(NCCN3CCCCC3)c12`?
A: growth inhibition [1]: -5%; growth inhibition [2]: 45%; growth inhibition (at 50.0 µM): 71.2% (active)

Q: With `S=c1c2cn[nH]c2nc2scc(-c3ccc(Cl)cc3)n12` as the molecule, how does the growth inhibition [1] read?
A: The growth inhibition was 1%.

Q: What about the growth inhibition [2] of the same molecule?
A: Its growth inhibition is 98% (active).

Q: And the growth inhibition (at 50.0 µM)?
A: Its growth inhibition is 45.4%.

Q: Which results are given for `CCCC(Sc1ccccc1)c1ccccc1NC(C)=O` (configuration not stated)?
A: growth inhibition [1]: 1%; growth inhibition [2]: 31%; growth inhibition (at 50.0 µM): 85.5% (active)

Q: For `Cc1ccc(/[N+]([O-])=C/c2ccccc2)cc1`, which growth inhibition [1] is on record?
A: Its growth inhibition is -2%.

Q: And the growth inhibition [2]?
A: The growth inhibition was -23%.

Q: What about the growth inhibition (at 50.0 µM) of the same molecule?
A: The growth inhibition was 98.2% (active).
